Screen size: about 5,500 compounds; about 2,000 (36%) were called active. Roughly 18% stayed inconclusive and do not appear here. Rule as the data show it: active = normalized growth mostly below about 0.91 (no sharp cut-off); inconclusive = no clear call, values can overlap the other calls; inactive = mostly above about 0.92. The list shows a part of the results.
Assay: chemical genetic growth profiling, strain panel (AID 1159580);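 also: tested at 20 µM; growth read once vehicle control cultures reached saturation at 30 °C; 1 = growth at the plate median or of vehicle wells; lower values mean less growth of the strain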
Conditions: growth OD

Measured: normalized growth

C[C@H](N)[C@H](O)c1ccc(O)c(O)c1
inactive: S. cerevisiae deletion strains, locus YJR066W, strain TOR1, active compounds read low 0.948 | S. cerevisiae deletion strains, locus YJR075W, strain HOC1, active compounds read low 0.993 | S. cerevisiae deletion strains, locus YKL009W, strain mrt4, active compounds read low 0.994 | S. cerevisiae deletion strains, locus YKL068W, active compounds read low 0.986 | S. cerevisiae deletion strains, locus YKL085W, strain MDH1 (second series), active compounds read low 0.983 | S. cerevisiae deletion strains, locus YKL085W, strain MDH1, active compounds read low 0.983 | S. cerevisiae deletion strains, locus YKL160W, strain elf1, active compounds read low 0.981 | S. cerevisiae deletion strains, locus YKR001C, strain vps1, active compounds read low 0.978 | S. cerevisiae deletion strains, locus YKR026C, strain gcn3, active compounds read low 1 | S. cerevisiae deletion strains, locus YKR091W, strain srl3, active compounds read low 0.998 | S. cerevisiae deletion strains, locus YLL001W, strain dnm1, active compounds read low 0.954 | S. cerevisiae deletion strains, locus YLL026W, active compounds read low 1.01 | S. cerevisiae deletion strains, locus YLL041C, strain sdh2, active compounds read low 1.01 | S. cerevisiae deletion strains, locus YLR027C, strain aat2, active compounds read low 1.01 | S. cerevisiae deletion strains, locus YLR039C, strain RIC1, active compounds read low 0.959 | S. cerevisiae deletion strains, locus YLR058C, strain SHM2, active compounds read low 0.993 | S. cerevisiae deletion strains, locus YLR102C, strain apc9, active compounds read low 0.988 | S. cerevisiae deletion strains, locus YLR113W, strain HOG1, active compounds read low 0.967 | S. cerevisiae deletion strains, locus YLR221C, strain rsa3, active compounds read low 0.979 | S. cerevisiae deletion strains, locus YLR258W, strain gsy2, active compounds read low 0.996 | S. cerevisiae deletion strains, locus YLR262C, strain YPT6 (second series), active compounds read low 0.974 | S. cerevisiae deletion strains, locus YLR262C, strain YPT6, active compounds read low 1.04 | S. cerevisiae deletion strains, locus YLR268W, strain sec22, active compounds read low 0.969 | S. cerevisiae deletion strains, locus YLR320W, strain mms22, active compounds read low 1.01 | S. cerevisiae deletion strains, locus YLR330W, strain CHS5, active compounds read low 0.995 | S. cerevisiae deletion strains, locus YLR342W, strain FKS1 (second series), active compounds read low 0.968 | S. cerevisiae deletion strains, locus YLR342W, strain FKS1, active compounds read low 1.01 | S. cerevisiae deletion strains, locus YLR357W, strain rsc2, active compounds read low 0.983 | S. cerevisiae deletion strains, locus YLR370C, strain arc18, active compounds read low 1 | S. cerevisiae deletion strains, locus YLR371W, strain rom2, active compounds read low 0.963 | S. cerevisiae deletion strains, locus YLR384C, strain iki3, active compounds read low 0.998 | S. cerevisiae deletion strains, locus YLR418C, strain cdc73, active compounds read low 0.948 | S. cerevisiae deletion strains, locus YML016C, strain PPZ1, active compounds read low 0.994 | S. cerevisiae deletion strains, locus YML032C, strain rad52, active compounds read low 0.988 | S. cerevisiae deletion strains, locus YML120C, strain ndi1, active compounds read low 0.985 | S. cerevisiae deletion strains, locus YML124C, strain tub3, active compounds read low 0.994 | S. cerevisiae deletion strains, locus YMR058W, strain fet3, active compounds read low 1 | S. cerevisiae deletion strains, locus YMR078C, strain ctf18, active compounds read low 0.973 | S. cerevisiae deletion strains, locus YMR125W, strain sto1, active compounds read low 0.994 | S. cerevisiae deletion strains, locus YMR129W, active compounds read low 1 | S. cerevisiae deletion strains, locus YMR205C, strain PFK2, active compounds read low 0.994 | S. cerevisiae deletion strains, locus YMR223W, strain ubp8, active compounds read low 0.953 | S. cerevisiae deletion strains, locus YMR231W, strain pep5, active compounds read low 0.999 | S. cerevisiae deletion strains, locus YMR263W, strain SAP30, active compounds read low 0.997 | S. cerevisiae deletion strains, locus YMR307W, strain GAS1, active compounds read low 0.95 | S. cerevisiae deletion strains, locus YNL067W, strain RPL9B, active compounds read low 1 | S. cerevisiae deletion strains, locus YNL071W, strain lat1, active compounds read low 1.02 | S. cerevisiae deletion strains, locus YNL183C, strain NPR1, active compounds read low 0.963 | S. cerevisiae deletion strains, locus YNL209W, strain ssb2, active compounds read low 0.991 | S. cerevisiae deletion strains, locus YNL233W, strain BNI4, active compounds read low 0.987 | S. cerevisiae deletion strains, locus YNL248C, strain rpa49, active compounds read low 0.995 | S. cerevisiae deletion strains, locus YNL250W, strain rad50, active compounds read low 0.967 | S. cerevisiae deletion strains, locus YNL271C, strain bni1, active compounds read low 0.964 | S. cerevisiae deletion strains, locus YNL298W, strain CLA4, active compounds read low 0.966 | S. cerevisiae deletion strains, locus YNL307C, strain MCK1, active compounds read low 0.979 | S. cerevisiae deletion strains, locus YNL322C, strain KRE1 (second series), active compounds read low 0.991 | S. cerevisiae deletion strains, locus YNR049C, strain mso1, active compounds read low 1 | S. cerevisiae deletion strains, locus YNR052C, strain pop2, active compounds read low 0.963 | S. cerevisiae deletion strains, locus YOL006C, strain TOP1, active compounds read low 0.878 | S. cerevisiae deletion strains, locus YOL012C, strain htz1 1.03 | S. cerevisiae deletion strains, locus YOL147C, strain pex11, active compounds read low 0.983 | S. cerevisiae deletion strains, locus YOR001W, strain rrp6, active compounds read low 1.02 | S. cerevisiae deletion strains, locus YOR061W, strain CKA2, active compounds read low 0.996 | S. cerevisiae deletion strains, locus YOR069W, strain VPS5, active compounds read low 0.99 | S. cerevisiae deletion strains, locus YOR070C, strain gyp1, active compounds read low 1 | S. cerevisiae deletion strains, locus YOR080W, strain dia2, active compounds read low 1.01 | S. cerevisiae deletion strains, locus YOR083W, strain WHI5, active compounds read low 0.981 | S. cerevisiae deletion strains, locus YOR106W, strain vam3, active compounds read low 0.976 | S. cerevisiae deletion strains, locus YOR136W, strain idh2, active compounds read low 0.991 | S. cerevisiae deletion strains, locus YOR144C, strain elg1, active compounds read low 0.984 | S. cerevisiae deletion strains, locus YOR184W, strain ser1, active compounds read low 0.977 | S. cerevisiae deletion strains, locus YOR231W, strain MKK1, active compounds read low 1.01 | S. cerevisiae deletion strains, locus YOR265W, strain rbl2, active compounds read low 1 | S. cerevisiae deletion strains, locus YOR270C, strain vph1, active compounds read low 1.02 | S. cerevisiae deletion strains, locus YOR290C, strain snf2, active compounds read low 0.958 | S. cerevisiae deletion strains, locus YOR316C, strain cot1, active compounds read low 0.986 | S. cerevisiae deletion strains, locus YPL051W, strain arl3, active compounds read low 0.976 | S. cerevisiae deletion strains, locus YPL078C, strain atp4, active compounds read low 0.989 | S. cerevisiae deletion strains, locus YPL106C, strain sse1, active compounds read low 0.959 | S. cerevisiae deletion strains, locus YPL240C, strain hsp82, active compounds read low 1.01 | S. cerevisiae deletion strains, locus YPL241C, strain CIN2, active compounds read low 1 | S. cerevisiae deletion strains, locus YPL256C, strain CLN2, active compounds read low 0.992 | S. cerevisiae deletion strains, locus YPR119W, strain clb2, active compounds read low 0.982 | S. cerevisiae deletion strains, locus YPR141C, strain kar3, active compounds read low 0.975 | S. cerevisiae deletion strains, locus YPR163C, strain tif3, active compounds read low 0.986 | S. cerevisiae deletion strains, locus YPR167C, strain met16, active compounds read low 0.993 | S. cerevisiae deletion strains, strain wtn01, active compounds read low 0.971 | S. cerevisiae strains, strain wild type, active compounds read low 1.01
